Measurements taken from PubChem BioAssay AID624351 (Southern Research Specialized Biocontainment Screening …, 2012).
Screen size: about 2,400 compounds; about 1,400 (58%) were called active. So high a share suggests a set chosen from earlier hits. The list shows a part of the results. A number with no mark means an inactive call.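 Rule for the calls: active = inhibition of 30% or more at any tested dose; inconclusive = primary hits over the limit that were never retested; inactive = the rest.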

experiment: coupled detection enzyme interference, dose response, artefact control for MgcRacGAP inhibitor project, biochemical, coupled enzyme counter-screen (AID 624351); conditions: ADP Hunter coupled enzyme counter-screen, fluorescence, no MgcRacGAP; series mostly up to 80 µM; inhibition: at the top concentration;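 note: signal is the ADP detection kit reading of free GDP without any GAP enzyme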;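 for inhibition: 0% = median positive control wells and 100% = median negative control wells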

Row | Structure (SMILES) | inhibition | IC50
1 | Oc1ccc(/C=N/Nc2ncnc3c2ncn3Cc2ccccc2)cc1O | – | 40.7 µM (active)
2 | O=C1NC(=S)S/C1=C\c1cc(Cl)cc(Cl)c1O | 22.8% | –
3 | Nc1ccc(Nc2nc(-c3ccncc3)cs2)cc1 | – | 9.43 µM (active)
4 | COc1cc(/C=N/NC(=O)c2ccccc2NS(=O)(=O)c2cccs2)ccc1O | – | 79 µM (active)
5 | CCNc1nc(NCC)nc(N/N=C/c2ccc(O)c(O)c2)n1 | – | 50.4 µM (active)
6 | COc1ccc(/C=N/N2CCN(C)CC2)cc1O | – | 42.6 µM (active)
7 | O=C1C(=Cc2ccco2)CCC1=Cc1ccco1 | -16.6% [at 10 µM] | –
8 | Clc1nc(NCc2cccnc2)nc(N2CCOCC2)n1 | 2.09% | –
9 | CN(C)CCCNCC(=O)c1c(-c2ccccc2)n(C)c2ccccc12 | -1.7% [at 10 µM] | –
10 | Cc1ccc(-c2csc3n[nH]c(=S)n23)cc1 | – | 61.8 µM (active)
11 | CC1=NN(c2ccccc2)C(=O)C1/C=C1\NC(=S)NC1=O (stereo not given) | 27.2% | –
12 | CCN(CC)c1ccc(CN2CCC(C(=O)NCc3ccc(C)cc3)CC2)cc1 | 8.71% | –
13 | O=[N+]([O-])c1cccc(/C=N/n2c(-c3cccnc3)n[nH]c2=S)c1 | – | 24.9 µM (active)
14 | CCN1CCN(C(C)C(=O)NC2CCCCC2)CC1 (stereo not given) | 22.8% | –
15 | O=C1C(Cl)=C(NC(=O)c2ccccc2)C(=O)C(Cl)=C1NC(=O)c1ccccc1 | -0.63% | –
16 | Cc1cccc(N2C(S)=C(C#N)C(=O)NC2c2ccco2)c1 (stereo not given) | 6.59% | –
17 | C(=N\Nc1nc2ccccc2[nH]1)/c1c[nH]c2ccccc12 | – | 37.6 µM (active)
18 | O=S(=O)(NC1=NCCCCC1)c1ccc2sc(NS(=O)(=O)c3ccc4ccccc4c3)nc2c1 | -3.65% | –
19 | CC(C(=O)NCC(=O)Nc1ccc(F)c(F)c1F)N1CCN(c2ccc(O)cc2)CC1 (stereo not given) | – | 54.3 µM (active)
20 | COc1cc(/C=N\NC(=O)C2CC3C=CC2C3)ccc1O (stereo not given) | – | 23.9 µM (active)
21 | Oc1cccc(Nc2ccccc2)c1 | – | 59.1 µM (active)
22 | O=C1CCC(C2CCc3cc(O)ccc3C2)C1 (stereo not given) | – | 77.7 µM (active)
23 | Nc1ccccc1Nc1cccc(C(F)(F)F)c1 | – | 78.3 µM (active)
24 | O=C(CCCC(=O)c1ccccc1)Nc1ccc(O)cc1 | – | 18.2 µM (active)
25 | COc1cc(/C=C/C(=O)OCC(=O)c2ccc(OC(F)F)cc2)ccc1O | – | 58.2 µM (active)
26 | CCN(CC)c1ccc(NC(=O)C2=CC=CN3CCS(=O)(=O)N=C23)cc1 | – | 74.2 µM (active)
27 | O=S(=O)(O)c1cc(O)c2ccc(Nc3ccccc3)cc2c1 | 14.1% | –

Row | Structure (SMILES) | inhibition | IC50
28 | COc1cc(C2C(=O)c3ccccc3C2=O)ccc1O | – | 20.4 µM (active)
29 | O=C(Nc1ccc(O)cc1)c1ccc(C(=O)c2ccccc2)o1 | – | 26.1 µM (active)
30 | CCN1C(=O)/C(=C2/C=Cc3cc(C)ccc3N2CC)N(C)C1=S | – | 50.7 µM (active)
31 | Cc1cc(-c2n[nH]c(=S)n2/N=C/c2ccccc2[N+](=O)[O-])n[nH]1 | – | 83.5 µM (active)
32 | COc1ccc(NCc2ccsc2)cc1 | – | 28.9 µM (active)
33 | CC(=O)Nc1ccc(OC(=O)c2cc3ccccc3oc2=O)cc1 | 13.8% | –
34 | NS(=O)(=O)c1ccc(Nc2nc(-c3ccc(O)cc3)cs2)cc1 | – | 20.9 µM (active)
35 | CCN1CCN(c2ccc(N=Cc3ccccc3O)cc2)CC1 | – | 24.5 µM (active)
36 | COc1ccc(/C=N/N=C2/NC(=O)C(CC(=O)O)S2)cc1OCc1ccc(Cl)cc1Cl (stereo not given) | 6.87% | –
37 | O=[N+]([O-])c1cc(Br)c(O)c(C=Nc2ccc(N3CCOCC3)cc2)c1 | – | 13.4 µM (active)
38 | COc1ccc(CN2CCN(Cc3cccc(F)c3)CC2)cc1OC | 13% | –
39 | N#Cc1c(Nc2ccc(Cl)cc2)s[nH]c1=O | 5.36% | –
40 | O=C1C=CC(=O)c2c(O)c(N3CCN(CCOCCO)CC3)c(Br)c(O)c21 | -3.44% | –
41 | COc1ccc(C2NC(=O)C(C#N)=C(S)N2c2ccccc2)cc1OC (stereo not given) | 1.58% | –
42 | COc1ccc(NC2CCCN(C(=O)c3ccc(C)c(N4CCNC4=O)c3)C2)cc1 (stereo not given) | 24.7% | –
43 | N#CCCN(CCC#N)c1nncs1 | 3.07% | –
44 | COCC(C)NCc1ccc(OC)c(Br)c1 (stereo not given) | 20.1% | –
45 | O=C1C=C(Nc2ccc(O)cc2)C(=O)c2ccccc21 | – | 24.7 µM (active)
46 | CCOC(=O)C1CCCN(C2=NC(=O)/C(=C/c3ccc(O)c(OCC)c3)S2)C1 (stereo not given) | – | 29.8 µM (active)
47 | COc1ccc(-n2sc3ccccc3c2=O)cc1 | 10.5% | –
48 | O=C(CNC(=O)c1cccs1)N/N=C/c1ccc(O)cc1O | – | 60.5 µM (active)
49 | Oc1ccc(Nc2ncnc3ccccc23)cc1 | – | 15.8 µM (active)
50 | C[n+]1c(-c2ccccc2)cc2c(=Cc3ccc([N+](=O)[O-])cc3)c3ccccc3n21 | 5.28% | –
51 | CCN(CC)CC(=O)NN(Cc1ccccc1)c1ccccc1 | 18.2% | –
52 | Oc1ccc(-c2cn3c(n2)SCC3)cc1 | – | 19.5 µM (active)
53 | Cc1ccc(C2=NOC(=O)/C2=C\c2ccc(C)o2)cc1 | -3.56% | –
54 | O=C1NN(c2ccccc2)C(=O)C1=Cc1ccccc1O | 1.15% | –

Row | Structure (SMILES) | inhibition | IC50
55 | COc1cc(/C=N/Nc2nncn2/N=C/c2ccc(O)c(OC)c2)ccc1O | – | 39 µM (active)
56 | COc1ccc(OC)c2c(C)c(C)[nH]c12 | – | 28.7 µM (active)
57 | O=C1/C(=C\c2ccc(O)c(O)c2)N=C2CCCCCN12 | – | 18.3 µM (active)
58 | COc1cc(/C=C2\SC(=S)N(NC(=O)c3ccncc3)C2=O)ccc1O | – | 44.1 µM (active)
59 | O=C(COc1ccccc1C(=O)N/N=C\c1ccc(O)c(O)c1)N/N=C/c1ccc(O)c(O)c1 | – | 28.8 µM (active)
60 | CN1CCCCCC1=Nc1ccccc1C#N | 22.3% | –
61 | COc1cc(/C=C/C(=O)OCC(=O)N2CC3(C)CC2CC(C)(C)C3)ccc1O (stereo not given) | – | 44.7 µM (active)
62 | O=C(Nc1ccc(N2CCCCC2)cc1)c1ccccc1 | 26.5% | –
63 | Cc1ccc(N2C(S)=C(C#N)C(=O)NC2c2ccco2)cc1 (stereo not given) | 7.63% | –
64 | CC(C(=O)N1CCCc2ccccc21)N1CCN(c2ccccn2)CC1 (stereo not given) | 21.2% | –
65 | COc1ccc(NC2CCCN(C(=O)c3ccccc3C(F)(F)F)C2)cc1 (stereo not given) | – | 76.2 µM (active)
66 | COc1ccc(-c2nc(-c3ccc(O)cc3O)cs2)cc1OC | – | 55.4 µM (active)
67 | Cc1nc(Nc2ccc(O)cc2)c2c3c(sc2n1)CCCC3 | – | 27.9 µM (active)
68 | Clc1ccccc1-c1nc(/C=N/N2CCOCC2)c2ccccn12 | – | 44 µM (active)
69 | C/C(=N\NC(=O)CSc1nc2ccccc2o1)c1ccc(O)cc1 | – | 68.9 µM (active)
70 | COc1ccc(N2CCN(CC(O)COC(c3ccc(F)cc3)c3ccc(F)cc3)CC2)cc1 (stereo not given) | 20.5% | –
71 | O=C(COc1ccccc1)NCC(=O)N/N=C/c1ccc(O)cc1O | – | 66.1 µM (active)
72 | CC(NCc1cccc(S(=O)(=O)N(C)C)c1)c1ccc(F)cc1 (stereo not given) | 17.1% | –
73 | COc1cc2cc(-c3ccc(O)cc3O)nc(C)c2cc1OC | – | 45.1 µM (active)
74 | CN(C)c1ccc(C=c2c3ccccc3n3c2cc(-c2ccc(Cl)cc2)[n+]3C)cc1 | 23.3% | –
75 | O=C(CSc1ccc2ccccc2c1)N1CCN(c2ccc(O)cc2)CC1 | – | 46.5 µM (active)
76 | N#Cc1c(Nc2ccccc2)s[nH]c1=O | 3.41% | –
77 | CCOc1ccccc1/C=c1\sc2ncnn2c1=O | 1.49% | –
78 | CCOc1cc(/C=C2\C(=O)ON=C2c2ccccc2)cc(Br)c1O | 0.5% | –
79 | CCOc1ccc(CN2CCN(S(=O)(=O)c3ccc(NC(C)=O)cc3)CC2)cc1 | 10.9% | –
80 | COc1cc(/C=N/NC(=O)c2ccccc2)ccc1O | – | 29.6 µM (active)
81 | CC(C)(C)N(Cc1ccc2c(c1)OCO2)C(=O)/C=C\S(=O)c1ccccc1 (stereo not given) | 1.78% | –

Row | Structure (SMILES) | inhibition | IC50
82 | COC(=O)/C(=C/Nc1ccc(O)cc1)[N+](=O)[O-] | – | 23.9 µM (active)
83 | CC(=O)c1c(C)c(C)c2n1CCn1c(C)ccc1-2 | – | 44.7 µM (active)
84 | CC1CCC/C(=C\c2ccc(O)cc2)C1=O (stereo not given) | – | 22.3 µM (active)
85 | Cc1ccc(SCCN2CCN(Cc3ccccc3)CC2)cc1 | 16.9% | –
86 | CC[n+]1c(/C=C/N(C)c2ccccc2)oc2ccc(Cl)cc21 | 9.46% | –
87 | N=C1/C(=C\c2ccc(Br)o2)C(=O)N=C2SC(CC(=O)N3CCOCC3)=NN12 | 2.42% | –
88 | Cc1c(Cl)sn(-c2ccc(Cl)cc2)c1=O | 9.28% | –
89 | COc1cc2c(CCNC(C)=O)c[nH]c2cc1O | – | 50.7 µM (active)
90 | COc1ccc(CCNC(=O)CNCC(c2ccccc2)N(C)C)cc1OC (stereo not given) | 23.1% | –
91 | CCOC(=O)CCNC(C)C1COc2ccccc2O1 (stereo not given) | 12.8% | –
92 | CCN(c1ccccc1)S(=O)(=O)c1ccc(OC)c(NC(=O)CNCCc2ccccc2)c1 | 8.56% | –
93 | O=C(N/N=C/c1ccc(F)cc1)c1cc(-c2ccco2)nc2ccccc12 | -10.7% | –
94 | CC(=O)N1CCN(c2ccc(NCc3ccc(Br)o3)cc2)CC1 | – | 12.4 µM (active)
95 | Oc1cc(O)cc(-c2cc3ccc(O)cc3o2)c1 | – | 25 µM (active)
96 | Cc1[nH]ccc2c1[nH]c1cc(=O)ccc12 | – | 61.9 µM (active)
97 | Oc1ccccc1/C=N/n1c(-c2ccccc2)n[nH]c1=S | – | 71.4 µM (active)
98 | Cc1ccc2c(c1)C(C)CC(C)(C)N2C(=O)CN1CCN(C)CC1 (stereo not given) | 25% | –
99 | COc1cc(/C=C2\SC(=Nc3ccccc3OC)NC2=O)ccc1O | – | 25 µM (active)
100 | Nc1ccc2ccc(O)cc2c1 | – | 31.5 µM (active)
101 | COc1ccc(Cn2nnnc2C(c2cccnc2)N2CCN(c3ccc(O)cc3)CC2)cc1 (stereo not given) | – | 50.3 µM (active)
102 | CCOC(=O)C1CCN(Cc2cccc(Oc3ccccc3)c2)CC1 | 11.4% | –
103 | COc1ccc(NC(=O)c2cccc(-c3ccc(O)cc3)c2)cn1 | – | 41.2 µM (active)
104 | O=C(c1cccc(F)c1)N1CCN(C2CCCCC2)CC1 | 18.3% | –
105 | Cc1ccc2nc(N(CCCN(C)C)C(=O)c3ccc4ncsc4c3)sc2c1 | 4.64% | –
